The panel holds about 83,000 compounds, 20% with a hit somewhere; the sample as a whole holds those more often.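 48-hour exposure, single concentration, 96-well plates; percent growth endpoint where 0 means no net growth. Active: below 10.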 Activity calls are given as the source filed them.

This assay relates to NCI-H522 lung. As to the kind of experiment: NCI-60 one-dose screen, 48 h (100 = growth as untreated, 0 = no growth, -100 = all killed). The conditions noted are these: 10 µM.
For the molecule `COC(=O)CC1CC1C1Cc2c(nc(N(C)S(C)(=O)=O)nc2C(C)C)-c2ccc(F)cc21` (configuration not stated), the growth is 55.6% (inactive). In the case of `CN1CCN(c2ccc(Nc3nc(N4CCN(S(=O)(=O)c5ccc(Cl)cc5)CC4)c4sccc4n3)cc2)CC1` it was -82.7% (active); in that of `Cc1ccc(-c2ccc(SCC(=O)Nc3ccc(Cl)c(C(F)(F)F)c3)nn2)cc1`, -1.27% (active).

On to `Oc1ccc(/C=C2\CCCc3cc4ccc(O)cc4[o+]c32)c(O)c1`, for which the growth is 4.53% (active). As for `O=C(Nc1ccc(F)c(Cl)c1)c1cc(-c2ccc(F)cc2F)ccc1O`, the figure is -15% (active); as for `CCN1CCN(c2ccc(NC(=O)Nc3ccc4c(c3F)CCN4c3ccnc(C(=O)NC)c3)cc2C(F)(F)F)CC1`, 110% (inactive). In the case of `O=C(CS(=O)(=O)c1oc(-c2ccc(Cl)cc2)nc1S(=O)(=O)c1ccccc1)N1CCCC1` it was -89.3% (active). As for `C=C(C)[C@@H]1CC[C@]2(C)[C@H](CC=C3[C@@H]4CC(C)(C)CC[C@]4(C(=O)N4CCOCC4)CC[C@]32C)[C@@]1(C)CCCN`, the figure is -91.6% (active); as for `COc1ccccc1C(=O)NNC(=O)CSc1nc2c(c(=O)[nH]1)CCCC2`, 104% (inactive). Consider `Cc1ccc(/C(N)=N/c2sc(-c3ccccc3)nc2-c2ccccc2)cc1`, for which the growth is 83% (inactive). In the case of `O=C(COc1ccc(NC(=O)Nc2ccc(Cl)cc2)cc1)N=Nc1c(O)[nH]c2ccc([N+](=O)[O-])cc12` it was 8.06% (active); in that of `COc1cc(/C=C/C(=O)c2cc(OC)c(OC)c(OC)c2)ccc1Oc1nc(Nc2ccc(F)cc2)nc(N(C)C)n1`, -82.7% (active).

The values are drawn from PubChem BioAssay (NCI).
